# Results from PubChem BioAssay (EPA / NIEHS).
# Inconclusive results are not listed. The source made the active and inactive calls. Rule for the calls, unless noted: active = hit-call score of the fitted dose curve at least 0.9, where 1 is the maximum; inactive = score below 0.9.
# Tests used:
# [1] = read-out: matrix metalloproteinase-3 (MMP3), MMP3 (gene 4314); test: LTEA_HepaRG_MMP3: Life Technologies and Expression Analysis (LTEA) Assay for matrix metalloproteinase-3 (MMP3) using HepaRG (AID 2283519); conditions: mRNA level, 48 h; actives raise or lower the signal
# How it was run: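 Differentiated human HepaRG cells, plated 48 h on collagen I, were exposed in duplicate for 48 h in serum-free induction medium to eight half-log concentrations up to 100 uM in 0.5% DMSO. MMP3 mRNA was quantified by TaqMan qRT-PCR, normalised to ACTB, GAPDH and POLR2A.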
# [2] = read-out: Paternally Expressed 10 (PEG10), PEG10 (gene 23089); test: LTEA_HepaRG_PEG10: Life Technologies and Expression Analysis (LTEA) Assay for Paternally Expressed 10 (PEG10) using HepaRG (AID 2283520); conditions: mRNA level, 48 h; actives raise or lower the signal;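 for AC50: PEG10 transcript by qRT-PCR normalised to ACTB GAPDH and POLR2A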
# How it was run: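 Chemicals tested on HepaRG cells for 48 h, highest concentration 100 uM. PEG10 expression assessed by qRT-PCR relative to DMSO control.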
# [3] = read-out: Nuclear factor NF-kappa-B p105 subunit (Homo sapiens) (UniProt P19838); test: LTEA_HepaRG_NFKB1: Life Technologies and Expression Analysis (LTEA) Assay for Nuclear Factor Kappa B Subunit 1 (NFKB1) using HepaRG (AID 2283521); conditions: mRNA level, 48 h; actives raise or lower the signal
# How it was run: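 NFKB1 transcript was measured by TaqMan qRT-PCR on Fluidigm arrays, normalised to three housekeeping genes and fitted in both directions against 0.5% DMSO. HepaRG cells were dosed in duplicate for 48 h in serum-free induction medium, eight half-log steps from 100 uM.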
# [4] = read-out: Protein phosphatase 2A (PPP2R4), PTPA (gene 5524); test: LTEA_HepaRG_PPP2R4: Life Technologies and Expression Analysis (LTEA) Assay for Protein phosphatase 2A (PPP2R4) using HepaRG (AID 2283522); conditions: mRNA level, 48 h; actives raise or lower the signal
# How it was run: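 Gene-expression endpoint in HepaRG hepatic cells: 48 h treatment across eight half-log concentrations up to 100 uM in 0.5% DMSO. PPP2R4 mRNA by qRT-PCR, normalized to three endogenous control genes.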
# [5] = read-out: Phosphatase and tensin (PTEN), PTEN (gene 5728); test: LTEA_HepaRG_PTEN: Life Technologies and Expression Analysis (LTEA) Assay for Phosphatase and tensin (PTEN) using HepaRG (AID 2283523); conditions: mRNA level, 48 h; actives raise or lower the signal
# How it was run: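 Differentiated human HepaRG cells, plated 48 h then switched to serum-free induction medium, were exposed in duplicate for 48 h to eight half-log concentrations up to 100 uM in 0.5% DMSO. PTEN mRNA measured by TaqMan qRT-PCR, normalized to ACTB/GAPDH/POLR2A, bidirectional fit versus DMSO.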
# [6] = read-out: solute carrier (SLC22A1), SLC22A1 (gene 6580); test: LTEA_HepaRG_SLC22A1: Life Technologies and Expression Analysis (LTEA) Assay for solute carrier (SLC22A1) using HepaRG (AID 2283524); conditions: mRNA level, 48 h; actives raise or lower the signal
# How it was run: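 Human HepaRG cells were plated 48 h, switched to serum-free induction medium, then exposed in duplicate for 48 h to 8-point half-log series from 100 uM in 0.5% DMSO. SLC22A1 mRNA measured by qRT-PCR, normalized to ACTB/GAPDH/POLR2A, fitted bidirectionally versus DMSO.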
# [7] = read-out: Pyruvate Dehydrogenase Kinase 4 (PDK4), PDK4 (gene 5166); test: LTEA_HepaRG_PDK4: Life Technologies and Expression Analysis (LTEA) Assay for Pyruvate Dehydrogenase Kinase 4 (PDK4) using HepaRG (AID 2283525); conditions: mRNA level, 48 h; actives raise or lower the signal
# How it was run: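 Differentiated human HepaRG cells, pre-cultured 48 h, were exposed in duplicate for 48 h in serum-free induction medium to eight half-log concentrations up to 100 uM in 0.5% DMSO. PDK4 mRNA was quantified by qRT-PCR, normalized to ACTB, GAPDH and POLR2A, bidirectional fitting versus DMSO.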
# [8] = read-out: succinate dehydrogenase complex iron sulfur subunit B (SDHB), SDHB (gene 6390); test: LTEA_HepaRG_SDHB: Life Technologies and Expression Analysis (LTEA) Assay for succinate dehydrogenase complex iron sulfur subunit B (SDHB) using HepaRG (AID 2283528); conditions: mRNA level, 48 h; actives raise or lower the signal
# How it was run: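 SDHB transcript level read by TaqMan qRT-PCR, housekeeping-normalised (ACTB, GAPDH, POLR2A), after 48 h chemical treatment of plated HepaRG cells; eight concentrations top 100 uM, half-log steps, 0.5% DMSO, duplicates; fitted both directions against DMSO.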
# [9] = read-out: Signal transducer and activator of transcription 3 (Homo sapiens) (UniProt P40763); test: LTEA_HepaRG_STAT3: Life Technologies and Expression Analysis (LTEA) Assay for Signal transducer and activator of transcription (STAT3) using HepaRG (AID 2283529); conditions: mRNA level, 48 h; actives raise or lower the signal
# How it was run: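 Differentiated human HepaRG cells in serum-free induction medium were exposed in duplicate for 48 h to eight half-log concentrations up to 100 uM in 0.5% DMSO. STAT3 mRNA was quantified by TaqMan qRT-PCR, normalized to ACTB, GAPDH and POLR2A, and fitted bidirectionally against DMSO.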
# [10] = read-out: solute carrier (SLCO1B1), SLCO1B1 (gene 10599); test: LTEA_HepaRG_SLCO1B1: Life Technologies and Expression Analysis (LTEA) Assay for solute carrier (SLCO1B1) using HepaRG (AID 2283530); conditions: mRNA level, 48 h; actives raise or lower the signal
# How it was run: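 Human HepaRG cultures treated for 48 h with an eight-concentration half-log series topping at 100 uM; SLCO1B1 measured by qRT-PCR and fitted bidirectionally relative to DMSO.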
# [11] = read-out: sulfotransferase 2A1 (SULT2A1), SULT2A1 (gene 6822); test: LTEA_HepaRG_SULT2A1: Life Technologies and Expression Analysis (LTEA) Assay for sulfotransferase 2A1 (SULT2A1) using HepaRG (AID 2283531); conditions: mRNA level, 48 h; actives raise or lower the signal
# How it was run: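 Gene-expression endpoint in a human liver cell line: SULT2A1 mRNA change after 48 h chemical treatment, curves fitted in both directions relative to 0.5% DMSO vehicle. Concentrations spanned eight half-log steps from 100 uM.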
# [12] = read-out: Transforming Growth Factor (TGFA), TGFA (gene 7039); test: LTEA_HepaRG_TGFA: Life Technologies and Expression Analysis (LTEA) Assay for Transforming Growth Factor (TGFA) using HepaRG (AID 2283532); conditions: mRNA level, 48 h; actives raise or lower the signal
# How it was run: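 Differentiated human HepaRG cells, plated 48 h then switched to serum-free induction medium, were exposed in duplicate for 48 h to 8-point half-log series from 100 uM in 0.5% DMSO. TGFA mRNA measured by qRT-PCR, normalized to ACTB/GAPDH/POLR2A, bidirectional fit versus DMSO.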
# [13] = read-out: Transforming Growth Factor (TGFB1), TGFB1 (gene 7040); test: LTEA_HepaRG_TGFB1: Life Technologies and Expression Analysis (LTEA) Assay for Transforming Growth Factor (TGFB1) Transporter using HepaRG (AID 2283533); conditions: mRNA level, 48 h; actives raise or lower the signal
# How it was run: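 Eight-point concentration-response (max 100 uM, half-log) in HepaRG under serum-free induction conditions, 48 h. TGFB1 mRNA by qRT-PCR, housekeeping-normalized.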
# TIMP1, TIMP1 (gene 7076) = test: LTEA_HepaRG_TIMP1: Life Technologies and Expression Analysis (LTEA) Assay for TIMP1 using HepaRG (AID 2283534); conditions: mRNA level, 48 h; actives raise or lower the signal;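 for outcome: TaqMan qRT-PCR signal normalized to ACTB GAPDH and POLR2A housekeeping genes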
# How it was run: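 TIMP1 induction or repression in HepaRG cells after 48 h chemical exposure (eight concentrations, highest 100 uM), assessed by normalized qRT-PCR with bidirectional fitting to DMSO controls.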
# [14] = read-out: Tumor necrosis factor receptor 1 (TNFRSF1A), TNFRSF1A (gene 7132); test: LTEA_HepaRG_TNFRSF1A: Life Technologies and Expression Analysis (LTEA) Assay for Tumor necrosis factor receptor 1 (TNFRSF1A) using HepaRG (AID 2283535); conditions: mRNA level, 48 h; actives raise or lower the signal
# How it was run: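 Assay uses 48 h chemical treatment of differentiated HepaRG monolayers, tested in duplicate at eight concentrations from 100 uM downward in 0.5% DMSO. mRNA is normalized to ACTB, GAPDH and POLR2A, with induction or suppression fitted relative to vehicle.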
# [15] = read-out: Thyroid Hormone Responsive (THRSP), THRSP (gene 7069); test: LTEA_HepaRG_THRSP: Life Technologies and Expression Analysis (LTEA) Assay for Thyroid Hormone Responsive (THRSP) using HepaRG (AID 2283536); conditions: mRNA level, 48 h; actives raise or lower the signal
# How it was run: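 Differentiated human HepaRG cells were exposed in duplicate for 48 h in serum-free induction medium to eight concentrations (top 100 uM, half-log steps, 0.5% DMSO). Expression was quantified by TaqMan qRT-PCR, normalized to ACTB, GAPDH and POLR2A, with bidirectional fitting against DMSO.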
# [16] = read-out: UDP glucuronosyltransferase (UGT1A6), UGT1A6 (gene 54578); test: LTEA_HepaRG_UGT1A6: Life Technologies and Expression Analysis (LTEA) Assay for UDP glucuronosyltransferase (UGT1A6) using HepaRG (AID 2283539); conditions: mRNA level, 48 h; actives raise or lower the signal
# How it was run: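 Measures mRNA change in HepaRG hepatic cells exposed 48 h to chemicals (eight-point, maximum 100 uM, 0.5% DMSO vehicle) in serum-free induction medium. Expression normalized to endogenous controls; DMSO served as negative control and baseline.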
# [17] = read-out: X-box binding protein 1 (XBP1), XBP1 (gene 7494); test: LTEA_HepaRG_XBP1: Life Technologies and Expression Analysis (LTEA) Assay for X-box binding protein 1 (XBP1) using HepaRG (AID 2283540); conditions: mRNA level, 48 h; actives raise or lower the signal
# How it was run: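 Eight concentrations (half-log, highest 100 uM, 0.5% DMSO) tested in duplicate on HepaRG cells over 48 h in serum-free induction medium; qRT-PCR of XBP1 normalised to ACTB, GAPDH, POLR2A.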
# [18] = LTEA_HepaRG_LDH_cytotoxicity: Cytotoxicity Assessment in the Life Technologies and Expression Analysis (LTEA) Assay (AID 2283563; active = hit-call score of the fitted dose curve at least 0.9, where 1 is the maximum;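 for AC50: LDH activity released into spent culture medium as a marker of cell death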)
# How it was run: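 Spent-medium LDH after 48 h chemical exposure of HepaRG cells in serum-free induction medium; eight concentrations, half-log dilutions from 100 uM, duplicate wells, fitted upward relative to 0.5% DMSO.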
# [19] = ATG_XTT_Cytotoxicity: Cytotoxicity Assessment in the Attagene TRANS-FACTORIAL HepG2 Assay (AID 2283584; active = hit-call score of the fitted dose curve at least 0.9, where 1 is the maximum)
# How it was run: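 24 h chemical exposure of reporter-transfected HepG2; XTT signal loss vs DMSO indicates cytotoxicity.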
# Signal transducer and activator of transcription 3 (Homo sapiens), sequence (P40763 whole entry, looked up): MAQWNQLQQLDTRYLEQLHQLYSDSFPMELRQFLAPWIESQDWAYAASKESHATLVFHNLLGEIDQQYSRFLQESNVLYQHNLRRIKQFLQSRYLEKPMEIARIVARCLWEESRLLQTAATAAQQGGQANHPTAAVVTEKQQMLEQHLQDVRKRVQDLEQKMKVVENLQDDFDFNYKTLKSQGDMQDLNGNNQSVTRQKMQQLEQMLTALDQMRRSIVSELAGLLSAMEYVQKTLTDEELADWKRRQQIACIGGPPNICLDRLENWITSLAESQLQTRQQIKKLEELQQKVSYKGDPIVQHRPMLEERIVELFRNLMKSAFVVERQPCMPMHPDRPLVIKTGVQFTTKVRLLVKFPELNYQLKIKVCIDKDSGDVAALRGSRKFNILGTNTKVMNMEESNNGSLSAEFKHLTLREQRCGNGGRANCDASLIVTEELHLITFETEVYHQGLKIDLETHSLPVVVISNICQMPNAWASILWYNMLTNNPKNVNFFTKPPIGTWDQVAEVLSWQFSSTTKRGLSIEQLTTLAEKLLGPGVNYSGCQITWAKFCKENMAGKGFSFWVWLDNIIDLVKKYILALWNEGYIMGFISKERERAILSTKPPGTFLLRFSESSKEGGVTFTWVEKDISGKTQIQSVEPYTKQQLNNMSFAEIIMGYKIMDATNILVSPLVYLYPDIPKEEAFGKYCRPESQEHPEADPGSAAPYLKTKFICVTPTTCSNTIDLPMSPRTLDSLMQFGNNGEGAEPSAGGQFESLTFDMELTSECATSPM
# Nuclear factor NF-kappa-B p105 subunit (Homo sapiens), sequence (P19838 whole entry, looked up): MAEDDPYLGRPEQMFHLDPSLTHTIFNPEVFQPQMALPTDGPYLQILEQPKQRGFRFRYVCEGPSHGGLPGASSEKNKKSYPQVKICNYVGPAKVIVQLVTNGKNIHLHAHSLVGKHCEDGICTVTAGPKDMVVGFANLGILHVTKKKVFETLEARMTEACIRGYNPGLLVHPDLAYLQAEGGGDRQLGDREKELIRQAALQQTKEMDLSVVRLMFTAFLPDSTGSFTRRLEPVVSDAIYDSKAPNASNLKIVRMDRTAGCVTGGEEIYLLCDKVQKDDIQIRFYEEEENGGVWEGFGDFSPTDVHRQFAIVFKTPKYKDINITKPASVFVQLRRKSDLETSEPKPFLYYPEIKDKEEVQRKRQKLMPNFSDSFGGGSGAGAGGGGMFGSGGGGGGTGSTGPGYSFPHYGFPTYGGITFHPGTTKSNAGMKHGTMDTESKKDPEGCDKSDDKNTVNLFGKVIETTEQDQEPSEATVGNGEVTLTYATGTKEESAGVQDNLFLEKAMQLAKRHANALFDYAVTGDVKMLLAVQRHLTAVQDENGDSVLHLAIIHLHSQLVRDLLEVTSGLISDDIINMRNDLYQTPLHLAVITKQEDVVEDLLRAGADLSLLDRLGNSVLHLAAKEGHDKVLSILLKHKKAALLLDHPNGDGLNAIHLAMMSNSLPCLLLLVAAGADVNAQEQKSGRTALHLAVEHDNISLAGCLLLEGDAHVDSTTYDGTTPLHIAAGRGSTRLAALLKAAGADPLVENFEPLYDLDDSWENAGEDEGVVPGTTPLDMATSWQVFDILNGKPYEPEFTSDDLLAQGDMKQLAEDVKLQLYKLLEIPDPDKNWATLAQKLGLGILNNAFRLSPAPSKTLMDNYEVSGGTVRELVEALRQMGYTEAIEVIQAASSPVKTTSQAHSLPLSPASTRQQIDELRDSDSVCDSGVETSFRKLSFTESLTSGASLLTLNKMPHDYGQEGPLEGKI
structure (smiles),measurement,setting,value
O=C(Nc1ccc2[nH]ccc2c1)c1cc2cc(F)ccc2n1Cc1cccc(F)c1,outcome,[1],inactive
same,AC50,[2],50 µM (active)
same,outcome,[3],inactive
same,outcome,[4],inactive
same,outcome,[5],inactive
same,AC50,[6],39.5 µM (active)
same,AC50,[7],89.3 µM (active)
same,outcome,[8],inactive
same,outcome,[9],inactive
same,AC50,[10],36.1 µM (active)
same,AC50,[11],31.8 µM (active)
same,AC50,[12],29.3 µM (active)
same,outcome,[13],inactive
same,AC50,"TIMP1, TIMP1 (gene 7076)",81.9 µM (active)
same,outcome,[14],inactive
same,AC50,[15],28.3 µM (active)
same,AC50,[16],30.2 µM (active)
same,outcome,[17],inactive
same,AC50,[18],38.3 µM (active)
O=[N+]([O-])c1ccc(O)c([N+](=O)[O-])c1,outcome,[1],inactive
same,AC50,[2],13.2 µM (active)
same,AC50,[3],13 µM (active)
same,AC50,[4],13.1 µM (active)
same,AC50,[5],31.8 µM (active)
same,AC50,[6],25.2 µM (active)
same,AC50,[7],11.8 µM (active)
same,AC50,[8],13 µM (active)
same,AC50,[9],12.8 µM (active)
same,AC50,[10],20.4 µM (active)
same,AC50,[11],17.7 µM (active)
same,outcome,[12],inactive
same,outcome,[13],inactive
same,AC50,"TIMP1, TIMP1 (gene 7076)",12.6 µM (active)
same,AC50,[14],4.42 µM (active)
same,AC50,[15],9.32 µM (active)
same,AC50,[16],20.2 µM (active)
same,AC50,[17],13.2 µM (active)
same,AC50,[18],88.5 µM (active)
same,outcome,[19],inactive
CCC(C)(C)c1ccc(O)c(C(C)(C)CC)c1,outcome,[1],inactive
same,outcome,[2],inactive
same,outcome,[3],inactive
same,outcome,[4],inactive
same,outcome,[5],inactive
same,outcome,[6],inactive
same,outcome,[7],inactive
same,outcome,[8],inactive
same,outcome,[9],inactive
same,outcome,[10],inactive
same,outcome,[11],inactive
same,outcome,[12],inactive
same,outcome,[13],inactive
same,outcome,"TIMP1, TIMP1 (gene 7076)",inactive
same,outcome,[14],inactive
same,outcome,[15],inactive
same,outcome,[16],inactive
same,outcome,[17],inactive
same,outcome,[18],inactive
same,outcome,[19],inactive
O=C(O)C(F)(F)C(F)(F)C(F)(F)C(F)(F)C(F)(F)C(F)(F)C(F)(F)C(F)(F)C(F)(F)C(F)(F)F,outcome,[1],inactive
same,outcome,[2],inactive
same,outcome,[3],inactive
same,outcome,[4],inactive
same,outcome,[5],inactive
same,outcome,[7],inactive
same,outcome,[8],inactive
same,outcome,[9],inactive
same,outcome,[10],inactive
same,AC50,[11],47.8 µM (active)
same,outcome,[12],inactive
same,outcome,[13],inactive
same,outcome,"TIMP1, TIMP1 (gene 7076)",inactive
same,outcome,[14],inactive
same,outcome,[15],inactive
same,outcome,[17],inactive
same,outcome,[18],inactive
same,outcome,[19],inactive
